Test results reported in PubChem BioAssay (NCI).
Compounds without any hit were thinned out: in the full panel of roughly 83,000, 20% have a hit.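 Growth was measured after 48 h exposure to one concentration of compound in 96-well plates. Values under 10 count as active.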 Active and inactive are the calls of the source.

Legend:
Experiment in all cases: NCI-60 one-dose screen, 48 h (100 = growth as untreated, 0 = no growth, -100 = all killed)
Conditions in all cases: 10 µM unless noted
HCT-15 colon = system: HCT-15 colon
HT29 colon = system: HT29 colon
SNB-19 CNS = system: SNB-19 CNS
U251 CNS = system: U251 CNS
PC-3 prostate = system: PC-3 prostate
SK-MEL-5 melanoma = system: SK-MEL-5 melanoma
UACC-62 melanoma = system: UACC-62 melanoma
LOX IMVI melanoma = system: LOX IMVI melanoma
SK-MEL-28 melanoma = system: SK-MEL-28 melanoma
SK-MEL-2 melanoma = system: SK-MEL-2 melanoma
EKVX NSCLC = system: EKVX NSCLC
SN12C renal = system: SN12C renal
UO-31 renal = system: UO-31 renal
TK-10 renal = system: TK-10 renal
ACHN renal = system: ACHN renal
CAKI-1 renal = system: CAKI-1 renal
A498 renal = system: A498 renal
CCRF-CEM leukemia = system: CCRF-CEM leukemia
MOLT-4 leukemia = system: MOLT-4 leukemia

Measured: growth

Cc1nc2sc(C(=O)Nc3cccc4c3OCCO4)c(N)c2cc1C(C)O (configuration not stated)
inactive: HCT-15 colon 21.4% | SNB-19 CNS 34.3% | U251 CNS 28.7% | PC-3 prostate 32.6% | SK-MEL-5 melanoma 29.7% | UACC-62 melanoma 22% | LOX IMVI melanoma 33% | SK-MEL-28 melanoma 66.6% | SK-MEL-2 melanoma 17.1% | EKVX NSCLC 35.1% | SN12C renal 40.4% | UO-31 renal 44.3% | TK-10 renal 55.7% | ACHN renal 44.8% | CAKI-1 renal 40.9% | CCRF-CEM leukemia 19.3% | MOLT-4 leukemia 28.2%
active: HT29 colon 3.68% | A498 renal -4.54%

O=[N+]([O-])c1cccc(-c2nc3sccn3c2-c2ccnc(NCCNS(=O)(=O)c3ccc(C(F)(F)F)cc3)n2)c1
inactive: HCT-15 colon 26.7% | HT29 colon 40% | SNB-19 CNS 61.4% | U251 CNS 51.4% | PC-3 prostate 17% | UACC-62 melanoma 13.2% | LOX IMVI melanoma 30.4% | SK-MEL-28 melanoma 58.8% | SK-MEL-2 melanoma 26.9% | EKVX NSCLC 39.5% | SN12C renal 33% | UO-31 renal 17.3% | TK-10 renal 57.9% | ACHN renal 22.5% | CAKI-1 renal 30.3% | A498 renal 36.6% | CCRF-CEM leukemia 20.2% | MOLT-4 leukemia 18.2%
active: SK-MEL-5 melanoma -14%

COc1ccc(-n2cc(-c3ccccc3)c3c(SCC(=O)N/N=C/c4ccc([N+](=O)[O-])cc4)ncnc32)cc1
inactive: HCT-15 colon 108% | HT29 colon 114% | SNB-19 CNS 99.7% | U251 CNS 104% | PC-3 prostate 96.4% | SK-MEL-5 melanoma 100% | UACC-62 melanoma 97.5% | LOX IMVI melanoma 94.2% | SK-MEL-28 melanoma 110% | SK-MEL-2 melanoma 98.1% | EKVX NSCLC 97% | SN12C renal 102% | UO-31 renal 79.4% | TK-10 renal 108% | ACHN renal 105% | CAKI-1 renal 89.7% | A498 renal 108% | CCRF-CEM leukemia 104% | MOLT-4 leukemia 108%

CC[C@H](Nc1ncnc(N)c1C(N)=O)c1nc2cccc(NCc3ccc(C(=O)NO)cc3)c2c(=O)n1-c1ccccc1
inactive: HCT-15 colon 105% | HT29 colon 88.7% | SNB-19 CNS 68.2% | U251 CNS 52.9% | PC-3 prostate 92.1% | SK-MEL-5 melanoma 87.9% | UACC-62 melanoma 63.3% | LOX IMVI melanoma 103% | SK-MEL-28 melanoma 69.2% | SK-MEL-2 melanoma 82.8% | EKVX NSCLC 99.7% | SN12C renal 81.5% | UO-31 renal 71.8% | TK-10 renal 69.9% | ACHN renal 91% | CAKI-1 renal 93.2% | A498 renal 90.8% | CCRF-CEM leukemia 33% | MOLT-4 leukemia 67.8%

Nc1cc(O)cc2cccnc12
inactive: HCT-15 colon 110% | HT29 colon 106% | SNB-19 CNS 79.4% | U251 CNS 86.7% | PC-3 prostate 78.7% | SK-MEL-5 melanoma 72.4% | UACC-62 melanoma 89.5% | LOX IMVI melanoma 51.2% | SK-MEL-28 melanoma 112% | SK-MEL-2 melanoma 110% | EKVX NSCLC 104% | SN12C renal 72.5% | UO-31 renal 48.1% | TK-10 renal 104% | ACHN renal 77.3% | CAKI-1 renal 80.1% | A498 renal 118% | CCRF-CEM leukemia 86.6% | MOLT-4 leukemia 93%

COc1cc2c(c(OC)c1OC)-c1ccc(N=NC(N)=S)c(=O)cc1[C@@H](NC(C)=O)CC2
inactive: HCT-15 colon 76.4% | SNB-19 CNS 27.9% | PC-3 prostate 57.3% | UACC-62 melanoma 17.2% | LOX IMVI melanoma 13.5% | SK-MEL-28 melanoma 53.6% | EKVX NSCLC 52.4% | SN12C renal 37% | UO-31 renal 60.9% | TK-10 renal 19% | ACHN renal 65.8% | CAKI-1 renal 64.4% | CCRF-CEM leukemia 15% | MOLT-4 leukemia 20%
active: HT29 colon -2.5% | U251 CNS 9.3% | SK-MEL-5 melanoma -33.2% | SK-MEL-2 melanoma -10.1% | A498 renal -10.9%

COc1cc(/C=N\NC(=O)CN2CCN(c3cc4c(cc3F)c(=O)c(C(=O)N/N=C/c3ccc(O)c(OC)c3)cn4C3CC3)CC2)ccc1O
active: LOX IMVI melanoma 8.64% | MOLT-4 leukemia 5.76%
inactive: HCT-15 colon 97.2% | HT29 colon 14.1% | SNB-19 CNS 55.5% | U251 CNS 55.3% | PC-3 prostate 69.7% | SK-MEL-5 melanoma 56.8% | UACC-62 melanoma 52.9% | SK-MEL-28 melanoma 79.8% | SK-MEL-2 melanoma 68% | EKVX NSCLC 84.3% | SN12C renal 53.4% | UO-31 renal 76.7% | TK-10 renal 91.7% | ACHN renal 99.2% | CAKI-1 renal 82.8% | A498 renal 85.3% | CCRF-CEM leukemia 18.9%

O=C(Nc1ccc(Oc2ccc(F)cc2)c(Cl)c1)c1cccnc1
inactive: HCT-15 colon 84.3% | HT29 colon 88.5% | SNB-19 CNS 93.2% | U251 CNS 89% | PC-3 prostate 90.7% | SK-MEL-5 melanoma 79.5% | UACC-62 melanoma 81.3% | LOX IMVI melanoma 91.2% | SK-MEL-28 melanoma 103% | SK-MEL-2 melanoma 91.3% | EKVX NSCLC 81.9% | SN12C renal 95.8% | UO-31 renal 80.9% | TK-10 renal 97.7% | ACHN renal 99.5% | CAKI-1 renal 86.9% | A498 renal 70.8% | CCRF-CEM leukemia 101% | MOLT-4 leukemia 105%
